Among all 1,500 compounds or so, about 390 (26%) were called active. How the calls were made is not given here. A selection follows. Potency and affinity values are given separately.
target: Histone-lysine N-methyltransferase NSD2 (Homo sapiens) (UniProt O96028); experiment: blockers of NSD2 H4 peptide methylation – biochemical, AlphaScreen, cherry-picked samples, dose response (AID 1053173); settings: 120 min; series mostly up to 10 µM; activity change, negative = inhibition: at the top concentration;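 further: 0% = neutral control wells and -100% = positive control wells on each plate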
Sequence (O96028 whole entry, looked up): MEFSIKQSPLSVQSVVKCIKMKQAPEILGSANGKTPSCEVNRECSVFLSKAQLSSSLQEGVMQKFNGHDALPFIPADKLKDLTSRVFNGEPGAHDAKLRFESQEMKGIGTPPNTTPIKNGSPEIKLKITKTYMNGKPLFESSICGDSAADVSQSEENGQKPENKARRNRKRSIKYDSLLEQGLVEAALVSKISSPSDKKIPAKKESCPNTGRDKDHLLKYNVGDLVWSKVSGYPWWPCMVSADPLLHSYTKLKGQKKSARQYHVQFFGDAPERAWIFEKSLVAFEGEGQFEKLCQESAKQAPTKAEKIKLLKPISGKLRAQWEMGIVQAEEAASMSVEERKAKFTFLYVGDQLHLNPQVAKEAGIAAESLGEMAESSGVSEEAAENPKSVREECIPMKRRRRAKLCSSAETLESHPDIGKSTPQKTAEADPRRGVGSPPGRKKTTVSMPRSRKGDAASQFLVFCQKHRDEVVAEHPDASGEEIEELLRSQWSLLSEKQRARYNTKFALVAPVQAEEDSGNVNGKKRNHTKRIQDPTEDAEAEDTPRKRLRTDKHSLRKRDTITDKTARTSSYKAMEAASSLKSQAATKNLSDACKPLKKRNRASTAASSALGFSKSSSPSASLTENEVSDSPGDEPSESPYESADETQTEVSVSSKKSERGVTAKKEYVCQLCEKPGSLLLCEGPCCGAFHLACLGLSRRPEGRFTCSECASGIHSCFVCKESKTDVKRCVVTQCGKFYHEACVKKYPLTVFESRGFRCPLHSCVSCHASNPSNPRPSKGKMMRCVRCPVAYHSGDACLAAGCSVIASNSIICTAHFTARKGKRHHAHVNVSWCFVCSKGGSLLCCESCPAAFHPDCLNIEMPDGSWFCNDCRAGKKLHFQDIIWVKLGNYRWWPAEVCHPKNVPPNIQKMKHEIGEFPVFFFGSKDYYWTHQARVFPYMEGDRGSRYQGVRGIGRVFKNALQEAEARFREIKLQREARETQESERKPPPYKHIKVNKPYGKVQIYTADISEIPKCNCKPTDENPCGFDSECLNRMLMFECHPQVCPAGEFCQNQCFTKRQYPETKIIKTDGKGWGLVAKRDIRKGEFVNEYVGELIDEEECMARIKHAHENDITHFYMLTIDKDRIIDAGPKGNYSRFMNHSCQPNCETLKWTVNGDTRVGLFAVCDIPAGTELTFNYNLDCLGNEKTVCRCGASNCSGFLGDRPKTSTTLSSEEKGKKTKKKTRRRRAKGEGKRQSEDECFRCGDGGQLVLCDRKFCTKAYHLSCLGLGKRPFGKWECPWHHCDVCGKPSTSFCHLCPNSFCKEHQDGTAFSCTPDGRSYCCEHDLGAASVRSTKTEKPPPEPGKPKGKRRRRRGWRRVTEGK

Activity change, negative = inhibition, inactive:
Cn1ncc(Cl)c1C(=O)Nc1cc(C(F)(F)F)ccc1F -1.47%, COc1ccc(/C=C2/C(=O)N(c3c(F)c(F)c(F)c(F)c3F)N=C2C)cc1 0.848%, O=C(COc1ccc(S(=O)(=O)N2CCCC2)cc1)Nc1ccc(F)cc1 1.47%, O=C(O)CC(C(=O)O)N1C(=O)/C(=C/c2ccc(-c3nc4ccccc4s3)o2)SC1=S (configuration not stated) -6.38%, O=C(O)COc1ccc(/C=C/C(=O)c2ccc3ccccc3c2)cc1 -9.29%, O=C(CNC(=O)c1ccccc1)Oc1ccc([N+](=O)[O-])cc1 -4.16%, C=CCC1CCCCC1=C(C#N)c1ccccc1 (configuration not stated) -3.42%, NC1=NC(=Nc2ccc(Br)cc2)c2ccccc21 -5.36%, CC(=O)Nc1ccc(S(=O)(=O)/N=C2/NC(=O)/C(=C\c3ccco3)S2)cc1 -9.65%, Cc1[nH][nH]c(=O)c1C(c1ccc(-c2ccc(Cl)c(C(=O)O)c2)o1)c1c(C)[nH][nH]c1=O -7.88%, Cc1[nH][nH]c(=O)c1C(c1c(C)[nH][nH]c1=O)c1cn(C)c2ccccc12 -2.97%, COc1ccc2c(c1)Cc1sc(NC(=O)c3cccnc3)nc1-2 4.51%, Cc1ccc(N2CN=c3s/c(=C\c4ccccn4)c(=O)n3C2)cc1 -0.608%, COc1ccc(C=C(c2nc3ccccc3s2)c2nc3ccccc3s2)cc1O -9.17%, Cc1c(-c2cccc(Cl)c2)nc2ccccc2c1C(=O)OC/C(O)=C(\C#N)c1nc2ccccc2[nH]1 -3.82%, O=C(NC1CCCc2ccccc21)c1ccccc1OC(F)F (configuration not stated) 0.349%, O=C1Nc2ccc(S(=O)(=O)NCc3ccco3)c3cccc1c23 0.667%, COc1ccc(NC2CCCN(C(=O)c3ccccc3N3CCOCC3)C2)cc1OC (configuration not stated) -0.733%, Cn1c(NNC(=O)c2c(F)cccc2F)cc(=O)n(C)c1=O 6%, Cc1[nH][nH]c(=O)c1C(c1ccc(-c2ccccc2C(=O)O)o1)c1c(C)[nH][nH]c1=O -9.78%, Nc1nonc1-c1nc2ccccc2n1CC(=O)N/N=C/c1ccc(-c2ccccc2C(=O)O)o1 -10.2%, O=C(CSc1n[nH]c(-c2ccncc2)n1)Nc1ccc(Cl)c(Cl)c1 -5.23%, Cc1nnc(N/N=C\c2ccc(-c3cccc(C(=O)O)c3)o2)n1N 1.17%, Cc1ccc(-c2ccc(/C=N/NC(=O)CN3CCOCC3)o2)cc1[N+](=O)[O-] -0.384%, O=C(CCN1CCOCC1)NCC1COc2ccccc2O1 (configuration not stated) 4.15%, COc1cc(CC(=O)NCC2COc3ccccc3O2)cc(OC)c1OC (configuration not stated) 4.11%, COc1cc(C(=O)NC2CCCc3ccccc32)cc(OC)c1OC (configuration not stated) -3.18%, CN(C)/C=C1\C=C2C(=O)c3ccccc3N2C1=O -11.9%, Cc1c(C)c2cc(Cl)c(O)c(CN(C)C)c2oc1=O -4.88%, Nc1nonc1C(=O)NCCNC(=O)c1ccccc1F 4.89%, O=C(Nc1cccnc1)c1ccc(COc2ccccc2Cl)o1 -3.23%, CNc1ccc(Br)cc(C(=O)/C=C/c2ccc(OC)cc2)c1=O -11.9%, O=C(CCc1nnc(CCCCc2ccccc2)o1)NC1CCCC1 0.963%, Cc1ccc(-n2nc(C(=O)NCc3ccc(C)o3)c3c4ccccc4n(C)c3c2=O)cc1 -0.692%, CC(C)(C#N)NC(=O)C1CCCN1S(=O)(=O)c1ccc2ccccc2c1 (configuration not stated) -3.31%, Cc1ccc2cccc(NC3OC(=O)c4ccccc43)c2n1 (configuration not stated) -5.91%, COc1cc(C(=O)Nn2c(O)c(C3=c4ccccc4=NC3=O)sc2=S)ccc1O 1.57%, CN1CCN(c2ccc(NC(=O)COc3ccc4ccccc4c3)cc2)CC1 6.91%, CC(=O)N1CCN(c2ccccc2NC(=O)c2ccc3ccccc3c2)CC1 4.94%, COc1c(F)c(F)c(C(=O)Nc2cccc(Cl)c2N2CCOCC2)c(F)c1F -1.41%, Nc1c2c(=O)oc(-c3ccccc3)cc2nn1-c1ccccc1 0.608%, Cc1ccccc1-c1ocnc1C(=O)Nc1ccccc1NC(=O)c1ccccn1 -3.59%, O=C(N/N=C/c1cc2c(cc1[N+](=O)[O-])OCO2)c1ccccn1 1.47%, O=C(Nc1cccc(C(F)(F)F)c1)c1cc(-c2ccco2)on1 -0.125%, Cc1cccc(N2CCN(S(=O)(=O)c3c(C)nc4scc(C)n4c3=O)CC2C)c1 (configuration not stated) 4.46%, O=C(Nc1cc(S(=O)(=O)Nc2ccccc2F)ccc1Cl)c1ccc(F)cc1F -4.71%, CC1CC(C)CN(C(=O)C2CCN(S(=O)(=O)c3cccs3)CC2)C1 (configuration not stated) -1.91%, Cn1c(=O)c2c(nc(CN3CCc4ccccc4C3)n2CCc2ccccc2)n(C)c1=O -0.06%, Cc1ccccc1-n1nc(C)c2c1N=C1C(Cl)=CC(Cl)=CN1C2c1ccc(C(=O)O)cc1 (configuration not stated) -5.97%, CC(C)N(Cc1ccccc1)C(=O)C1CCCN(c2ncnc3c2nc2n3CCCCC2)C1 (configuration not stated) -1.45%, COc1ccc(NC(=O)c2ccc(F)c(F)c2)c2ccccc12 2.95%, c1ccc(-c2cc(-c3ccccc3)n3ncnc3n2)cc1 -0.881%, COCCNC(=O)Cc1c(C)c2c(cc(C)c3c(C)coc32)oc1=O -2.39%, CC1CCN(C(=O)CN(Cc2ccc(Cl)cc2)S(C)(=O)=O)CC1 -3.55%, CCc1ccccc1NC(=O)CSc1nc2n[nH]c(C)c2c(=N)n1-c1cccc(OC)c1 0.33%, CC(NC(=O)COC(=O)c1ccc([N+](=O)[O-])s1)c1ccccc1 (configuration not stated) -0.22%, CSc1ccccc1NC(=O)CN(C)C(=O)COc1ncnc2ccccc12 4.86%, COCCOC(=O)C1=C(C)NC(C)=C(C(=O)OC(C)C)C1c1cccc([N+](=O)[O-])c1 (configuration not stated) -0.917%, Nn1cnnc1N/N=C\c1ccc(-c2ccccc2[N+](=O)[O-])o1 -6.2%, Cc1nnc(N/N=C/c2ccc(-c3ccccc3F)o2)n1N -3.53%, CC(C)c1ccc(NC(=S)N2CCCC(c3ccc(F)cc3)=N2)cc1 6.21%, Cc1ccc(NC(=S)N2CCC(NC(=O)c3cccc(F)c3)CC2)cc1 4.83%, COc1ccc(S(=O)(=O)N2CCCC(C(=O)NCCCn3ccnc3)C2)cc1OC (configuration not stated) -0.379%, CC1CN(c2nc3c(c(=O)n(Cc4ccc(Cl)cc4)c(=O)n3C)n2C)CC(C)O1 (configuration not stated) 0.136%, O=c1c2c(n3cnnc3n1-c1ccccc1)-c1ccccc1CC21CCCC1 0.452%, N#Cc1cc(-c2ccccc2)nnc1Oc1ccccc1Cl -2.46%, CCN(CC)S(=O)(=O)c1ccc(-c2cn3cc(Cl)ccc3n2)cc1 4.2%
